Test results: ChEMBL document CHEMBL3988442, “University of Dundee, Small-Polar-MMV Screening Library” (2021)
The campaign covered roughly 48,000 compounds. About 13,000 (27%) showed an effect of 50% or more. Some of the results follow.

Test system: Wolbachia pipientis
Assay: Anti-Wolbachia Cell-Based Screen
Assay type: functional
Set-up: scale not given: in the data most compounds retested in dose-response had high values
Conditions: 5 µM

Compound	Percent Effect [%]
O=C(NC1(C(=O)O)CCCC1)C1Cc2cc(F)ccc2O1 (stereo not drawn)	-1.866
Cc1nc(N2CCCC2)nc2c1CCN(Cc1ccco1)CC2.O=C(O)C(F)(F)F	-6.041
COCCN1CCC2(CC1)CN(C(C)=O)c1ccc(C)cc12.O=C(O)C(F)(F)F	24.24
Cc1cc2c(=O)n(CC(=O)N3CCn4cccc4C3C(C)C)cnc2s1 (stereo not drawn)	139.9
CC/C=C(/C)C(=O)N1CSCC1C(=O)NC1=NCCS1 (stereo not drawn)	-1.356
CC(=O)N1CCCC(Cc2cnc(-c3c(C)nn(C)c3C)cn2)C1 (stereo not drawn)	146.7
Cc1ccc2cccc(C(=O)NCCOCC3CC3)c2n1	4.026
CCN1C(=O)CC(c2ccccc2)C12CCN(c1ncc(C)cn1)CC2 (stereo not drawn)	-13.83
Cc1cc(C)n(CC2CCCCN2CC(=O)Nc2c(C)n[nH]c2C)n1 (stereo not drawn)	1.6
CNC(=O)C1(c2cnccn2)CCCN1C(=O)c1c(F)cccc1F (stereo not drawn)	94.23
Cn1cc(-c2nc(CN3CCOC(Cn4cncn4)C3)cs2)cn1 (stereo not drawn)	113.5
COc1ccc(Oc2ccc(CNC(=O)C(C)n3cncn3)cn2)cc1 (stereo not drawn)	-12.03
CSC(C)C(=O)NS(=O)(=O)CCc1ccccc1 (stereo not drawn)	-7.68
OC1(CNCc2noc(Cc3ccccc3)n2)CCCNC1 (stereo not drawn)	0.3473
Cc1noc(C)c1CN1CCCC1c1nc(-c2ccccc2)no1 (stereo not drawn)	-6.071
COc1ccc(CN2CC[C@@]3(O)CCCC[C@H]3C2)cc1C(=O)O	-6.5
c1cc(CNc2nnc(Cc3ccsc3)o2)cs1	-17.73
CN(C)S(=O)(=O)c1ccc(CNC(=O)C2CC(=O)N(C(C)(C)C)C2)cc1 (stereo not drawn)	129.4
Cc1occc1C(=O)N1CCCC1c1ccc(C(=O)N2CCOCC2)s1 (stereo not drawn)	1.721
COc1ccc(-c2nc(CNC(C)Cn3cccn3)cs2)cc1 (stereo not drawn)	6.683
NC(=O)c1cncc(-n2ccc(-c3cnccn3)n2)c1	-26.19

Compound	Percent Effect [%]
COc1ccc(CNC(=O)c2ccc(=O)n(C)c2)cc1C	-12.06
CNS(=O)(=O)c1cccc(CNC(=O)c2cc(C)no2)c1	131.9
O=C(NCCNc1cnccn1)N1CCCC1	0.5946
CC(=O)c1ccc(C(=O)N2C[C@@H]3CC[C@H](C2)N(Cc2ccccc2)C3)s1	-1.466
CN(CCNC(=O)N1CCN(Cc2ccon2)CC1)C1CCCC1	-5.523
CCC(CNS(N)(=O)=O)Oc1ccccc1F (stereo not drawn)	-4.298
Cc1cccc(CN2CCCC3(Cc4ccccc4CNC3=O)C2)n1 (stereo not drawn)	122.4
CC1CN(S(=O)(=O)c2ccc(F)cc2F)c2cccnc2O1 (stereo not drawn)	-5.201
C[S+]([O-])c1nncn1CC(=O)c1cccc(Cl)c1 (stereo not drawn)	6.672
N#Cc1cc(F)c(NCCc2ccc(F)cc2)c(F)c1	-6.207
Cc1cccnc1NC(=O)CNC(=O)c1ccccc1Cl	-60.17
c1ccc2c(Cc3nnc([C@H]4CCN(C5CCOCC5)C4)o3)c[nH]c2c1	1.602
COc1ncc(C)cc1NC(=O)COCC(F)(F)F	-3.698
Cc1ccc(N2CC[C@H](OCC3CC3)[C@@H]2Cc2cnn(C)c2)nn1	1.399
CN1CCC(c2nccnc2Nc2cnccn2)CC1	94.48
CCCNC(=O)CNc1cc(C(=O)NCC(F)(F)F)cc(F)c1C	-0.1534
CCCC(C)NC(=O)CCN1C(=O)CCc2cc(F)ccc21 (stereo not drawn)	-15.19
COCCNc1c(-c2ccc(Cl)cc2)c(=O)c1=O	106.9
CC(C)C(=O)N1CCCC2(C1)CN(c1nncs1)CCO2.O=C(O)C(F)(F)F (stereo not drawn)	94.93
CNC(=O)c1ccc(C(=O)N2CCCC(n3ccnc3C)C2)cn1 (stereo not drawn)	94.35
CSc1ccccc1CN1C[C@H]2C(=O)N(CC3CC3)C[C@@]2(C(=O)O)C1	6.148

Compound	Percent Effect [%]
CCn1ccnc1CN1CCN(CC(=O)NC(=O)NC2CC2)CC1	-16.24
O=C(NCc1ccccc1)N1CCC2(CC(=O)N(c3ccccc3)C2)C1 (stereo not drawn)	115.5
O=C(NCc1cc[nH]n1)NCC(c1ccco1)N1CCCC1 (stereo not drawn)	-4.044
O=C(Cc1ccsc1)N1C[C@@H]2C[C@@H](c3nnc(C4CC4)o3)O[C@@H]2C1	1.752
O=S(=O)(Cc1nc(C2CC2)no1)c1cc(F)ccc1F	-10.78
CNC(=O)Cc1cc2nccc(-c3c(OC)cccc3OC)n2n1	105.1
COC(=O)N1CCCC(C(=O)N(C)C)C1 (stereo not drawn)	5.213
CC(C)(CNC(=O)c1ccco1)NC(=O)OC(C)(C)C	-7.413
COc1ccc(CNC(C)c2cnc3cc(C)nn3c2C)cc1 (stereo not drawn)	8.81
COc1cccc(CN2CCCC3(CCN(C(=O)N4CCCC4)C3)C2)c1.O=C(O)C(F)(F)F (stereo not drawn)	81.34
COCCn1c2c(ccc1=O)CCN(C(=O)NC1CC1)CC2	105.3
COc1ccccc1C(N)CC(C)C (stereo not drawn)	-3.152
CCc1nc(C2CCCN2C(=O)CCc2cccs2)no1 (stereo not drawn)	-2.964
CSCCC(NC(=O)c1ccc2ccccc2n1)C(=O)O (stereo not drawn)	-5.769
O=C(NCCc1ccccn1)N1CCSC2(CCCCC2)C1	2.458
COc1ccc(N(C(=O)Cc2ccc(C)nc2)C(C)C)cc1F	-2.597
NC(=O)COc1ccc(CNC(=O)CN2CCc3ccccc32)cc1	-10.38
CCn1cc(N)c(-c2nnc3n2CCCC3)n1	106
COc1c(C)cnc(CNC(=O)c2cc(C)nc3onc(C)c23)c1C	-1.817
Cc1cc(C)nc(Nc2cc(C)nc(C3CCN(C(=O)CO)C3)n2)n1 (stereo not drawn)	114
COc1cccc(CN2CCOC(Cn3nc(C)cc3C)C2)c1 (stereo not drawn)	-2.903
